Entries with a potency or affinity are not part of this list. Activity calls are given as the source filed them.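 How the source made its calls: active means potentiation or inhibition seen at some tested dose and a dose response curve obtained; inactive means no potentiation or inhibition at any dose, or no curve.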

Chain of Potassium voltage-gated channel subfamily KQT member 1 (Homo sapiens) + Potassium voltage-gated channel subfamily E member 1 (Homo sapiens) (O88943 whole entry, looked up): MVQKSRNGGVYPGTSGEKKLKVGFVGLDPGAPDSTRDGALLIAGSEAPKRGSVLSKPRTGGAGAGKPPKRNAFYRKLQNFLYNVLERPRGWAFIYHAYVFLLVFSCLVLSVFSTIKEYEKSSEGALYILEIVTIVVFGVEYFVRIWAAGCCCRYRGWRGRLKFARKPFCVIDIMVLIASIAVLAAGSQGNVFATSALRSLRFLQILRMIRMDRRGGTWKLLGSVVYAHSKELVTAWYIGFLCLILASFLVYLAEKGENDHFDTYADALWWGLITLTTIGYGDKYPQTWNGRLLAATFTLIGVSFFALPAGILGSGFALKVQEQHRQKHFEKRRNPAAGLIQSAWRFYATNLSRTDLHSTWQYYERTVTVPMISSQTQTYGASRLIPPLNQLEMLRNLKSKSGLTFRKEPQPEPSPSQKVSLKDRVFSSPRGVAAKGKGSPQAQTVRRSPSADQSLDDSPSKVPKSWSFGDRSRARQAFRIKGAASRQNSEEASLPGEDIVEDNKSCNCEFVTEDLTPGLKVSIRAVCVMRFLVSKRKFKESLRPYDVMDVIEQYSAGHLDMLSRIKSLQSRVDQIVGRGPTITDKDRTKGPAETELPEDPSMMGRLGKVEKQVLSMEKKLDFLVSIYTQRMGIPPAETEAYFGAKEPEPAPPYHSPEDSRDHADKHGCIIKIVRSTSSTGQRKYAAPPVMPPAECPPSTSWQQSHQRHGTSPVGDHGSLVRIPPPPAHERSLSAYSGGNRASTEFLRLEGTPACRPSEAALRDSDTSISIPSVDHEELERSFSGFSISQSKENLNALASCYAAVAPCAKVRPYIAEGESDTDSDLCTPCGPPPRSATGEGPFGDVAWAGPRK
Chain of Potassium voltage-gated channel subfamily KQT member 1 (Homo sapiens) + Potassium voltage-gated channel subfamily E member 1 (Homo sapiens) (P51787 whole entry, looked up): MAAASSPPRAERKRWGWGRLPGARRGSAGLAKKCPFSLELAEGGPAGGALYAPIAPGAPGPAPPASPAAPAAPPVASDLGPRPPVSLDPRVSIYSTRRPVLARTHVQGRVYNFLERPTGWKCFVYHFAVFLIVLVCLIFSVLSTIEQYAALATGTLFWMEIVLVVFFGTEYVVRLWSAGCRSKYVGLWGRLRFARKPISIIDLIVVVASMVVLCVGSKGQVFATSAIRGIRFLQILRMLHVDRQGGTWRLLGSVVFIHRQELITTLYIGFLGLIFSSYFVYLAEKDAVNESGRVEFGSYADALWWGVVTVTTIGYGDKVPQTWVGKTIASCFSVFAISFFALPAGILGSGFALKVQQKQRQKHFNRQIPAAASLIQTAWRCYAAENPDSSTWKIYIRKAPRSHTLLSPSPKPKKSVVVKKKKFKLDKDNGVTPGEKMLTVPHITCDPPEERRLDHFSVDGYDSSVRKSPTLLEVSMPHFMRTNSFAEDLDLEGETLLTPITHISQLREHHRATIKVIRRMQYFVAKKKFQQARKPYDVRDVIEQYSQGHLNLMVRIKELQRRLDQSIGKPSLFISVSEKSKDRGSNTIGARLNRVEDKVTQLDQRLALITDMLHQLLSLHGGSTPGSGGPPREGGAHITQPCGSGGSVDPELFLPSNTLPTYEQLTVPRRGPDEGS

This assay has as its target Potassium voltage-gated channel subfamily KQT member 1 (Homo sapiens) + Potassium voltage-gated channel subfamily E member 1 (Homo sapiens) (UniProt P15382+P51787). Description: KCNQ1/KCNE1 channel current potentiation, dose response, selectivity assay for KCNQ2 activator project, automated patch clamp, CHO cells (AID 493042). The note with it: series mostly up to 30 µM.
As for `CCCCC(=O)Nc1c(C)cc(C)cc1Cl`, the outcome was inactive. Then `Cc1cc(C)c(NC(=O)CC(C)(C)C)c(Cl)c1`, with “inactive”; and `Cc1cccc(C)c1NC(=O)C1CC2CCC1C2` (stereo not drawn), with “inactive”.

For the origin of these results see PubChem BioAssay AID493042 (Johns Hopkins Ion Channel Center, 2011).
